From PubChem BioAssay (Tox21)
Inconclusive results are not listed. Calls of active or inactive are those of the source. Unless noted, calls follow the shape of the dose curve; as a rule, active = well fitted curve in the direction sought with a large enough effect in the repeat runs; inconclusive = weak or mixed curves; inactive = no such curve, though single readings can be large; an effect the other way counts as inactive or inconclusive. Positions of bridges follow the written chain, without caps; N, C: chain ends. Non-standard residues stand in square brackets, D forms with d. Residues, ends and D or L forms follow the SMILES beside them. hArg = N=C(N)NCCCC[C@H](N)C(=O)O; Mpa = O=C(O)CCS

Columns and labels:
[1] = target: Peroxisome proliferator-activated receptor delta (Homo sapiens) (UniProt Q03181); test: qHTS assay to identify small molecule agonists of the peroxisome proliferator-activated receptor delta (PPARd) signaling pathway (AID 743212; calls by dose curve)
Outline: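 A PPARd-bla HEK293H line with beta-lactamase under an Upstream Activator Sequence is treated with compounds at 37 C. Substrate loading for 2 h at room temperature precedes the fluorescence measurement.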

[2] = target: Peroxisome proliferator-activated receptor delta (Homo sapiens) (UniProt Q03181); test: qHTS assay to identify small molecule antagonists of the peroxisome proliferator-activated receptor delta (PPARd) signaling pathway (AID 743215; active = well fitted inhibition curve with a large enough effect in the signal ratio in the repeat runs, not every such curve was filed as active; the % refers to the signal ratio;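 also: cells stimulated with agonist L165041 at 300 nM final during compound exposure; series mostly up to about 62 µM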)
Outline: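 HEK293H UAS-bla, PPARd; agonist L165041 300 nM final with cpd in DMSO; 37 C 17 h; FRET substrate, RT 2 h; fluorescence intensity.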

[3] = qHTS assay to identify small molecule agonists of the farnesoid-X-receptor (FXR) signaling pathway - cell viability counter screen (AID 743218); also: nearly all actives have a fitted effect of over 45% in size
Outline: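 Parallel cytotoxicity test: compound-treated (16 h, 37 C) HEK 293T FXR-bla reporter cells were lysed with CellTiter-Glo and luminescence recorded.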

[4] = target: Bile acid receptor (Homo sapiens) (UniProt Q96RI1); test: qHTS assay to identify small molecule agonists of the farnesoid-X-receptor (FXR) signaling pathway (AID 743220; active = well fitted activation curve with a large enough effect in the signal ratio in the repeat runs, not every such curve was filed as active; the % refers to the signal ratio)
Outline: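 Beta-lactamase reporter under UAS control in GeneBLAzer FXR HEK 293T cells (5000/well) measured with LiveBLAzer FRET substrate after 2 h at room temperature. Compound exposure lasted 16 h at 37C.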

[5] = qHTS assay to identify small molecule antagonists of the farnesoid-X-receptor (FXR) signaling pathway - cell viability counter screen (AID 743221; active = well fitted cell-killing curve with a large enough effect in the repeat runs, not every such curve was filed as active; also: nearly all actives have a fitted effect of over 50% in size)
Outline: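 Multiplexed counter screen: viability of FXR-bla HEK 293T cells under agonist stimulation by chenodeoxycholic acid (50 uM, final) and test compound for 16 h at 37 C, measured by CellTiter-Glo luminescence in the reporter wells.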

[6] = qHTS assay to identify small molecule agonists of the vitamin D receptor (VDR) signaling pathway - cell viability counter screen (AID 743224); also: series mostly up to about 63 µM; nearly all actives have a fitted effect of over 50% in size
Outline: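 Plated VDR-bla cells (4 h, 37C) received compound, incubated 16 h, then LiveBLAzer substrate 2 h RT; CellTiter-Glo added afterwards, luminescence read at 30 min.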

[7] = target: Vitamin D3 receptor (Homo sapiens) (UniProt P11473); test: qHTS assay to identify small molecule agonists of the vitamin D receptor (VDR) signaling pathway (AID 743222; calls by dose curve)
Outline: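 In VDR-bla cells, compound-induced beta-lactamase expression is quantified by FRET substrate fluorescence. Treatment lasts 16 h at 37C; substrate develops 2 h at room temperature.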

[8] = qHTS assay to identify small molecule antagonists of the peroxisome proliferator-activated receptor delta (PPARd) signaling pathway - cell viability counter screen (AID 743213); also: nearly all actives have a fitted effect of over 50% in size
Outline: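 In this counter screen, HEK293H cells carrying a UAS-beta-lactamase reporter are co-treated with test compounds and 300 nM L165041 (final) for 17 h at 37 C; cell viability is quantified by CellTiter-Glo luminescence.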

[9] = target: Bile acid receptor (Homo sapiens) (UniProt Q96RI1); test: qHTS assay to identify small molecule antagonists of the farnesoid-X-receptor (FXR) signaling pathway (AID 743217; active = well fitted inhibition curve with a large enough effect in the signal ratio in the repeat runs, not every such curve was filed as active; the % refers to the signal ratio)
Outline: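 GeneBLAzer FXR-UAS-bla HEK 293T, CDCA-stimulated (50 uM final). Compound treatment 16 h, 37 °C. Detection: beta-lactamase cleavage of B/G FRET substrate, fluorescence.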

[10] = target: Vitamin D3 receptor (Homo sapiens) (UniProt P11473); test: qHTS assay to identify small molecule antagonists of the vitamin D receptor (VDR) signaling pathway (AID 743223; active = well fitted inhibition curve with a large enough effect in the signal ratio in the repeat runs, not every such curve was filed as active; the % refers to the signal ratio)
Outline: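 Cells carrying a VDR-driven beta-lactamase reporter (VDR-bla) were co-treated with compound and 3 nM final 1alpha,25-dihydroxyvitamin D3 for 16 h at 37C; reporter activity was measured as FRET substrate fluorescence after 2 h at room temperature.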
% is scaled to controls: 0 for no effect and ±100 for the full control effect.

Sequence of Vitamin D3 receptor (Homo sapiens) (P11473 whole entry, looked up): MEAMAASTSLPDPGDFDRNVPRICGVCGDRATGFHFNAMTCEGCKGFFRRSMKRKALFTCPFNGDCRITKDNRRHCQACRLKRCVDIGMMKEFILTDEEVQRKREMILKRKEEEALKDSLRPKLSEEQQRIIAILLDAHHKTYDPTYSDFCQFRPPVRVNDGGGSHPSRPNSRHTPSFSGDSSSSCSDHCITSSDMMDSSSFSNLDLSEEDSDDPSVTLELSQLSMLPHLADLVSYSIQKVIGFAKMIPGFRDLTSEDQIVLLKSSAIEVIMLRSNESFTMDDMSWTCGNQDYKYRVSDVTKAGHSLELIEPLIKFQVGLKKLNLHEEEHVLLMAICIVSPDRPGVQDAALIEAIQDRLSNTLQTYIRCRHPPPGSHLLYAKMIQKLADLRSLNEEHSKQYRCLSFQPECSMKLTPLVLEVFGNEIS
Sequence of Peroxisome proliferator-activated receptor delta (Homo sapiens) (Q03181 whole entry, looked up): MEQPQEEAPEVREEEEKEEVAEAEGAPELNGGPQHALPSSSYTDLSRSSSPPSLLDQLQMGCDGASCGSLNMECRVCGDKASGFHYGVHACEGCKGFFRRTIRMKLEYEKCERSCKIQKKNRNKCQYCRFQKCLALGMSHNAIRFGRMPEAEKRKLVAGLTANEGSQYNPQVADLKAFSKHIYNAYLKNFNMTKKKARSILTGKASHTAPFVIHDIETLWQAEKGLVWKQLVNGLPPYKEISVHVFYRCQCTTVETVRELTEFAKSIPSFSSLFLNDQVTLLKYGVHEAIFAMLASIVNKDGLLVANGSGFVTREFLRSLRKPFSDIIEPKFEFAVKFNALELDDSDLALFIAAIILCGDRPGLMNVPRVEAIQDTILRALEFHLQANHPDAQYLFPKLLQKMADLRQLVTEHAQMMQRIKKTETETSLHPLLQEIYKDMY
Sequence of Bile acid receptor (Homo sapiens) (Q96RI1 whole entry, looked up): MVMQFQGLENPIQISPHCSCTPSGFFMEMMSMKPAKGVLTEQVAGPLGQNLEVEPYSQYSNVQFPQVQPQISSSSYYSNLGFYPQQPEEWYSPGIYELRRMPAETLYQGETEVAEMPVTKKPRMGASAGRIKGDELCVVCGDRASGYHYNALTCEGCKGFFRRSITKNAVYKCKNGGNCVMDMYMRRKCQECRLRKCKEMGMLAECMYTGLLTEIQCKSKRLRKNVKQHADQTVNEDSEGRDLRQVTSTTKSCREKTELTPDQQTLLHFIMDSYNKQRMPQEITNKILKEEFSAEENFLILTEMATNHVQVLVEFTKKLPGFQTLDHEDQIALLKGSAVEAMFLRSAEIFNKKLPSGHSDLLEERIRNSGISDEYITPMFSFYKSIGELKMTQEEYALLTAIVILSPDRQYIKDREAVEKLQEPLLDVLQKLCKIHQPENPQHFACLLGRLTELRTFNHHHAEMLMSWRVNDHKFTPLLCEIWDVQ

COc1cc2c(cc1OC)C(=O)C(CC1CCN(Cc3ccccc3)CC1)C2 (stereo unspecified)
inactive: outcome [1] | outcome [2] | outcome [3] | outcome [4] | outcome [5] | outcome [6]

O=C1OCCO1
inactive: outcome [1] | outcome [2] | outcome [3] | outcome [4] | outcome [5] | outcome [7] | outcome [6]

CC(C)[C@H]1CC[C@H](C)C[C@@H]1O
inactive: outcome [1] | outcome [8] | outcome [3] | outcome [4] | outcome [5] | outcome [7] | outcome [6]

CCCCCCCCCCCCCCCCCCOCCO
inactive: outcome [1] | outcome [2] | outcome [9] | outcome [3] | outcome [4] | outcome [5] | outcome [7] | outcome [10] | outcome [6]

CCC(C(=O)OCCN1CCOC(c2ccccc2)C1C)c1ccccc1 (stereo unspecified)
inactive: outcome [1] | outcome [8] | outcome [3] | outcome [5] | outcome [7] | outcome [6]

CCCCCCCCCCCCCCCCCC#N
inactive: outcome [1] | outcome [8] | outcome [6]

O=S(=O)(O)c1ccc2c(N=Nc3ccc(S(=O)(=O)O)c4ccccc34)c(O)c(S(=O)(=O)O)cc2c1
inactive: activation [1] 0.0676% [at 5.95 µM] | ratio activity, negative = inhibition [2] 7.03% [at 6.26 µM] | viability change, negative = cytotoxic [3] 1.45% [at 5.95 µM] | activation [4] -0.449% [at 5.95 µM] | activity change, negative = cytotoxicity [5] -3.15% [at 5.95 µM] | activation [7] -5.96% [at 6.01 µM] | activity change, negative = inhibition [10] 8.98% [at 6.95 µM]

CCC(C)C(C)=O (stereo unspecified)
inactive: outcome [1] | outcome [8] | outcome [3] | outcome [7] | outcome [10] | outcome [6]

C/C(=C1\CCOC(=O)S1)N(C=O)Cc1cnc(C)nc1N
inactive: outcome [1] | outcome [2] | outcome [9] | outcome [4] | outcome [5] | outcome [7]

CCCCCCCCCOC(=O)CCCCC(=O)OCCCCCCC
inactive: outcome [1] | outcome [8] | outcome [3] | outcome [5] | outcome [7]

CC(C)(CO)C(O)C(=O)NCCCO (stereo unspecified)
inactive: outcome [1] | outcome [2] | outcome [3] | outcome [4] | outcome [5] | outcome [7] | outcome [10] | outcome [6]

CC(CO)(CO)CO
inactive: outcome [1] | outcome [8] | outcome [5] | outcome [7] | outcome [10] | outcome [6]

NC(=O)[C@@H]1CSSCCC(=O)N[C@@H](CCCCN=C(N)N)C(=O)NCC(=O)N[C@@H](CC(=O)O)C(=O)N[C@@H](Cc2c[nH]c3ccccc23)C(=O)N2CCC[C@H]2C(=O)N1 ([Mpa][hArg]GDWPC-NH2; disulfide 1-7)
inactive: outcome [1] | outcome [8] | outcome [3] | outcome [4] | outcome [5] | outcome [7] | outcome [10]

CN1CCOC(c2ccccc2)c2ccccc2C1 (stereo unspecified)
inactive: outcome [1] | outcome [2] | outcome [3] | outcome [4] | outcome [6]

Cc1c(C(=O)c2c[nH]n(C)c2=O)ccc(S(C)(=O)=O)c1C1=NOCC1
inactive: outcome [1] | outcome [8] | outcome [3] | outcome [5] | outcome [7] | outcome [6]

CC1(C)Cc2cccc(N)c2O1
inactive: outcome [1] | outcome [2] | outcome [9] | outcome [4] | outcome [5] | outcome [7] | outcome [10]

C[C@H]1[C@@H](c2ccccc2)NC(=O)N1C
inactive: outcome [1] | outcome [2] | outcome [9] | outcome [3] | outcome [4] | outcome [5] | outcome [7] | outcome [6]

C=CCOC(=O)CCCCCC
inactive: outcome [1] | outcome [8] | outcome [3] | outcome [7] | outcome [10] | outcome [6]

c1ccc2cnccc2c1
inactive: outcome [1] | outcome [8] | outcome [3] | outcome [5] | outcome [7] | outcome [6]

CC1(C)CC(OC(=O)CCCCCCCCC(=O)OC2CC(C)(C)NC(C)(C)C2)CC(C)(C)N1
inactive: outcome [1] | outcome [8] | outcome [3] | outcome [5] | outcome [7] | outcome [10] | outcome [6]

Nc1nc(-c2ccccc2)c(Br)c(=O)[nH]1
inactive: outcome [1] | outcome [2] | outcome [3] | outcome [5] | outcome [7] | outcome [10] | outcome [6]

CC(=O)C1C(=O)C=C(C)OC1=O (stereo unspecified)
inactive: outcome [1] | outcome [8] | outcome [9] | outcome [4] | outcome [5] | outcome [7] | outcome [6]

CCC/C=C(\C=O)CC
inactive: outcome [1] | outcome [8] | outcome [3] | outcome [5] | outcome [7]

OCC1(CO)COCOC1
inactive: outcome [1] | outcome [2] | outcome [3] | outcome [4]

CN(C)C(C)(C)CO
inactive: outcome [1] | outcome [2] | outcome [9] | outcome [3] | outcome [4] | outcome [5] | outcome [7] | outcome [10]

CC1CC(=O)CC(C)(C)C1 (stereo unspecified)
inactive: outcome [1] | outcome [8] | outcome [3] | outcome [5] | outcome [7] | outcome [10] | outcome [6]

CC1=C(C(=O)O)N2C(=O)[C@@H](NC(=O)[C@H](N)c3ccccc3)[C@H]2SC1
inactive: outcome [1] | outcome [8] | outcome [5] | outcome [7] | outcome [10] | outcome [6]

CC(=O)C(C)O (stereo unspecified)
inactive: outcome [1] | outcome [2] | outcome [9] | outcome [3] | outcome [4] | outcome [5] | outcome [7] | outcome [10] | outcome [6]

C=CCN1C[C@H](C(=O)N(CCCN(C)C)C(=O)NCC)C[C@@H]2c3cccc4[nH]cc(c34)C[C@H]21
inactive: outcome [1] | outcome [2] | outcome [7] | outcome [6]

Cc1cc(-c2ccccc2)nnc1NCCN1CCOCC1
inactive: outcome [1] | outcome [3] | outcome [7] | outcome [10]

CC(S)C(C)S (stereo unspecified)
inactive: outcome [1] | outcome [9] | outcome [3] | outcome [4] | outcome [5] | outcome [7]

CCCC(=O)Nc1ccc(OCC(O)CNC(C)C)c(C(C)=O)c1 (stereo unspecified)
inactive: outcome [1] | outcome [2] | outcome [3] | outcome [5] | outcome [7] | outcome [10] | outcome [6]

COC(=O)/C=C\C(=O)O
inactive: outcome [1] | outcome [2] | outcome [3] | outcome [5] | outcome [6]

CCCCCCCCCCCCCCC(=O)NC(CO)CCCCCCCCCCCCCC (stereo unspecified)
inactive: outcome [1] | outcome [9] | outcome [4] | outcome [5] | outcome [7] | outcome [6]

CN(C)CCCCl
inactive: outcome [1] | outcome [3] | outcome [4] | outcome [5] | outcome [7] | outcome [6]

C/C(CC(C)C)=N\O
inactive: outcome [1] | outcome [2] | outcome [3] | outcome [5] | outcome [7] | outcome [10] | outcome [6]

CC1(C)Oc2ccc(C#N)cc2[C@@H](N2CCCC2=O)[C@@H]1O
inactive: outcome [8] | outcome [9] | outcome [3] | outcome [4] | outcome [5] | outcome [6]

CC(Oc1cc(Cl)ccc1Cl)C(=O)O (stereo unspecified)
inactive: outcome [8] | outcome [2] | outcome [3] | outcome [6]

CC(=O)O[Si](C)(OC(C)=O)OC(C)=O
inactive: outcome [1] | outcome [2] | outcome [5] | outcome [7] | outcome [10] | outcome [6]

CCCCCCCCCCOC(C)=O
inactive: outcome [1] | outcome [2] | outcome [3] | outcome [5] | outcome [10] | outcome [6]

COc1ccc(CCO)cc1
inactive: outcome [1] | outcome [2] | outcome [5] | outcome [7] | outcome [6]

CCO[Si](CC)(OCC)OCC
inactive: outcome [1] | outcome [2] | outcome [5] | outcome [7]

CCCCCCC1(C)CCC(=O)O1 (stereo unspecified)
inactive: outcome [1] | outcome [3] | outcome [5] | outcome [7] | outcome [6]

CC(=O)c1cc(C)oc1C
inactive: outcome [1] | outcome [2] | outcome [5] | outcome [7] | outcome [10] | outcome [6]

C=CC(=O)CCCCC
inactive: outcome [1] | outcome [3] | outcome [6]

CCCCOC(=O)[C@H](C)O
inactive: outcome [1] | outcome [2] | outcome [4] | outcome [5] | outcome [7]
